Laboratory results taken from PubChem BioAssay (NCI).
This is part of a sample that, as a whole, favours compounds with a hit. Of some 83,000 tested, about 20% had one in any assay.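 Single-dose data. Exposure time 48 hours. Values below 10 considered active.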 Values without a mark were called inactive. Calls of active or inactive are those of the source.

How the values were obtained:
Experiment in all cases: NCI-60 one-dose screen, 48 h (100 = growth as untreated, 0 = no growth, -100 = all killed)
Conditions in all cases: 10 µM unless noted
SR leukemia = tested on: SR leukemia
RPMI-8226 leukemia = tested on: RPMI-8226 leukemia
OVCAR-8 ovarian = tested on: OVCAR-8 ovarian
OVCAR-5 ovarian = tested on: OVCAR-5 ovarian
OVCAR-4 ovarian = tested on: OVCAR-4 ovarian
IGROV1 ovarian = tested on: IGROV1 ovarian
OVCAR-3 ovarian = tested on: OVCAR-3 ovarian
HS 578T breast = tested on: HS 578T breast
NCI/ADR-RES ovarian = tested on: NCI/ADR-RES ovarian
SK-OV-3 ovarian = tested on: SK-OV-3 ovarian

| SMILES | growth (SR leukemia) | growth (RPMI-8226 leukemia) | growth (OVCAR-8 ovarian) | growth (OVCAR-5 ovarian) | growth (OVCAR-4 ovarian) | growth (IGROV1 ovarian) | growth (OVCAR-3 ovarian) | growth (HS 578T breast) | growth (NCI/ADR-RES ovarian) | growth (SK-OV-3 ovarian) |
| --- | --- | --- | --- | --- | --- | --- | --- | --- | --- | --- |
| CN(C)c1ccc(-c2ccc3[nH]c(=O)nc(-c4ccccc4)c3c2)cn1 | 16.2% | 56.5% | 63.8% | 65.9% | 70.4% | 49.7% | 5.38% (active) | 55.6% | 49.4% | – |
| COC(=O)[C@]12CC[C@@H](C)[C@H](C)[C@@H]1C1=CC[C@@H]3[C@@]4(C)C(C=O)=C[C@@](C)(COC(C)=O)[C@@H]4[C@H](O)C[C@@]3(C)[C@]1(C)CC2 | -26.2% (active) | -17% (active) | -0.958% (active) | -28.3% (active) | 9.81% (active) | – | -85.7% (active) | -18.3% (active) | 2.88% (active) | 6.14% (active) |
| CC1(C)OC2C(CO[Si](C)(C)C(C)(C)C)OC(n3c(I)c(C#C[Si](C)(C)C)c(=O)[nH]c3=O)C2O1 (configuration not stated) | 63.6% | -12.2% (active) | 88.6% | 92.6% | -68.4% (active) | 96.7% | -41.1% (active) | 3.19% (active) | 82.7% | – |
| O=C(CC(SCc1ccccc1)c1ccccc1)c1ccccc1 (configuration not stated) | 41% | 38.5% | 103% | 98.4% | – | 91.4% | 86.5% | 107% | 93.5% | 99.7% |
| COc1ccc(-c2cc(-c3ccc(Nc4nc(Nc5ccc(Cl)cc5)nc(Nc5ccc(Cl)cc5)n4)cc3)nc(N)c2C#N)cc1 | 5.37% (active) | -23.5% (active) | – | 37% | 14.6% | 6.53% (active) | -15.5% (active) | 29.2% | 51% | 104% |
| COc1cccc(C(=O)NCCNc2cc(-c3cn(-c4ccccc4)nc3-c3cccc(OC)c3)ccn2)c1 | 2.08% (active) | 39.1% | 40% | 91.7% | – | 74.1% | 54.5% | 61.8% | 47.2% | 54.6% |
| Cc1ccc(Cl)c(NS(=O)(=O)c2ccc(-c3cnc(C4CC4)o3)cc2)c1 | 15.7% | 18.8% | 28.1% | 26.4% | – | 27% | -1.26% (active) | 13.5% | 19.5% | 44.5% |
| N#Cc1c(N2CCNCC2)nc2sc3cc(Cl)c(Cl)cc3n2c1=N | 116% | 80.2% | 94.5% | 131% | – | – | 107% | 114% | 106% | 84.7% |
| O=c1c2c3c(sc2nc(N/N=C/c2ccc(Br)cc2)n1Cc1ccccc1)CCCC3 | 33.5% | 52% | – | 78.3% | 84.2% | – | – | 64.8% | 80% | 81.7% |
| Cc1ccc(-n2c(-c3ccccc3)c(-c3ccccc3)c3c(SCC(=O)n4[nH]c(N)cc4=O)ncnc32)cc1 | 103% | 81.9% | 83.2% | 101% | – | 79.8% | 91.9% | 106% | 105% | 79.5% |
| c1cc2ccc3cc2cc1CNCCOCCNCc1ccc2ccc(cc2c1)CNCCOCCNC3 | 10.1% | 0.51% (active) | -3.14% (active) | -16.8% (active) | – | -4.09% (active) | -40% (active) | -17.6% (active) | 105% | – |
| COc1ccc(C2=Nc3c(N)ncnc3NC(c3ccc4c(c3)OCO4)C2)cc1 (configuration not stated) | 96.5% | 61.5% | 103% | 72.9% | – | – | – | 87.7% | 75.7% | 97.5% |
| COc1cc(-c2nc(N3CCN(C)CC3)c3ccccc3n2)cc(OC)c1OC | 48.9% | 71.2% | – | 88.5% | 55.9% | – | 3.18% (active) | 41.1% | 10.3% | 68.4% |
| CCCCCCCCn1ccc2cc(NC(=O)Cn3cc(CN4CCCC4)nn3)ccc21 | 19.2% | -66% (active) | – | 88.4% | 76.2% | 76% | 51.9% | 76.8% | 92.7% | 87.2% |
| COc1cccc(-c2nn(-c3ccccc3)cc2-c2ccnc(NCCCNC(=O)c3cccc(C(F)(F)F)c3)c2)c1 | -29% (active) | 9.33% (active) | 22.4% | 71.6% | – | 58.8% | 41.4% | 33.7% | 22.6% | 28.3% |
| CC1(C)CC[C@]2(C(=O)N3CCOCC3)CC[C@]3(C)C(=CC[C@@H]4[C@@]5(C)CC[C@H](OC(=O)c6cccnc6)C(C)(C)[C@@H]5CC[C@]43C)[C@@H]2C1 | 53.7% | 35.5% | 76.6% | 75.5% | – | 69.7% | – | 86.7% | 89.9% | 88.2% |
| CCN(CC)CCn1nc2c3c(cccc3c1=O)-c1ccccc1-2 | 4.64% (active) | 24.9% | – | 33.9% | 51.6% | 15.6% | – | 76.1% | 35.1% | 7.24% (active) |
| N=C1C(c2nc(-c3ccc(Br)cc3)cs2)=C(O)CN1Cc1cccnc1 | 55.1% | 70.2% | – | 77.1% | 37.2% | – | 101% | 23% | 70.1% | 40.4% |
| O=C1C=C[C@]2(C[C@@H](c3cccc(C(F)(F)F)c3)O[C@@H](c3cccc(C(F)(F)F)c3)O2)O1 | 9.17% (active) | -2.8% (active) | – | 86.2% | 48.9% | 22.3% | -33.1% (active) | -4.02% (active) | 51.3% | 84.9% |
| N#CC1=C(c2ccc(Br)cc2)NC(SCC(=O)c2ccc(Br)cc2)NC1=O (configuration not stated) | 101% | 107% | – | 101% | 101% | 114% | 102% | 97% | 107% | 110% |
| CCOC(=O)c1c2ncccc2n2c(=O)n(-c3ccccc3C)nnc12 | 60.4% | 158% | 99.1% | 101% | – | 63.9% | 135% | 112% | 93.3% | 80.7% |
| COc1cc(/C=C/C(=O)c2ccc(Nc3nc(Nc4ccc(F)cc4)nc(Nc4ccc(Cl)cc4)n3)cc2)cc(OC)c1OC | -5.99% (active) | -47.5% (active) | 31.7% | 81.3% | – | 54.8% | 190% | 59.1% | 38.9% | 105% |
| CNC(=O)c1cc(Oc2ccc3nc(Nc4ccc(Cl)c(C(F)(F)F)c4)ccc3c2)ccn1 | 30% | 53.8% | 58.4% | 91.8% | – | – | 61.5% | 77.8% | 65.5% | 93.3% |
| COc1ccc2c(c1)O/C(=C/c1ccc(OCC(=O)c3ccccc3)cc1)C2=O | 72.7% | 99.7% | 111% | 88.6% | – | – | 90.1% | 350% | 93.1% | – |
| C[C@H](NC(=O)[C@@H]1CSSC[C@@H](NC(=O)c2nc3ccccc3cc2O)C(=O)NCC(=O)N1C)c1ccccc1 | -17.5% (active) | 22.6% | 26.3% | 45.6% | – | 71.6% | -51.4% (active) | 33% | 91.5% | 71.7% |
| COc1ccc(-c2cc(-c3cc(OC)ccc3OC)nc(SCC(=O)c3ccccc3)c2C#N)cc1 | 83.3% | 105% | – | 103% | 91.8% | 97.3% | 108% | 97.3% | 93.1% | 86.7% |
| COc1ccc(NC(=O)c2nc(-c3cc(OC)c(OC)c(OC)c3)n(-c3cccc4ccccc34)n2)cc1OC | 33.1% | 11.6% | – | 56.1% | 45.5% | 22.9% | 27.7% | 23.4% | 35.2% | 38.3% |
| N#Cc1c(N)nn(C(=O)c2ccc(NC(=O)c3ccccn3)cc2)c1-c1ccc(Cl)cc1 | 50% | 43.6% | 18.4% | 62.7% | – | 11.1% | 6.15% (active) | 28.6% | 28.5% | 67.2% |
| COC(=O)c1c2c(c(C)[n+]([O-])c1C)C(=O)C(NCc1ccc(F)cc1)=CC2=O | 9.28% (active) | 26.9% | – | 46.2% | -38.5% (active) | 17.6% | -21% (active) | 82.6% | 10% | 84.1% |
| CC/C=C\CCC/C=C1/C(=O)C=C[C@@H]1C/C=C\CCCC(=O)O | 8.78% (active) | 6.36% (active) | – | 72.6% | 92.5% | 104% | 43.6% | 45.7% | 19% | 124% |
